Source: PubChem BioAssay
Activity calls are given as the source filed them. Unless noted, the rule behind the calls is not given here.

Tests used:
[1] = system: Wnt5a (protein binding on small-molecule microarray); test: Wnt5a binders on small-molecule microarray, primary screen, biophysical, 635/667 nm fluorescence (AID 1142); conditions: 635 nm fluorescence, higher = more signal;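 note: fluorescence read at 667 nm with signal to noise per printed feature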
[2] = cell viability in Huh7 cells, primary screen, cytotoxicity control for HCV replication inhibitor project, CellTiter-Glo luminescence, basal, 48 h (AID 1143); conditions: Huh7 HCV replicon, higher = more signal, called active from +8 up or from −8 down;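 note: Huh7 hepatoma cells carrying a hepatitis C replication reporter with no stimulus; test concentration not given here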
[3] = P. aeruginosa biofilm formation inhibitors, primary screen, PAO1 strain, BacTiter-Glo luminescence, LB-PBS (AID 1144); conditions: 12 h, higher = more signal
[4] = CREB reporter modulators without forskolin, primary screen, cell-based, PC12, CRE-LacZ reporter, unstimulated (AID 1145); conditions: no forskolin, luminescence, 4.5 h, higher = more signal, called active from +8 up or from −8 down
[5] = CREB reporter modulators under forskolin, primary screen, cell-based, PC12, CRE-LacZ reporter, forskolin-stimulated (AID 1146); conditions: luminescence, 4.5 h, higher = more signal, called active from +8 up or from −8 down;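 note: PC12 cells with 6xCRE LacZ reporter stimulated by forskolin 10 µM; beta-galactosidase reporter signal reflecting CREB driven transcription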
[6] = biological target: Streptavidin (Streptomyces avidinii) (UniProt P22629); test: streptavidin binders on small-molecule microarray, primary screen, artefact control for SMM compound annotation, biophysical, 635/667 nm fluorescence (AID 1147); conditions: streptavidin binding, higher = more signal;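 note: signal reflects streptavidin binding to arrayed compounds as a control protein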
[7] = small-molecule binders of probe aInhba, primary screen, biochemical, small-molecule microarray, 635/667 nm fluorescence (AID 1148); conditions: higher = more signal;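 note: score merges 667nm spot fluorescence with signal-to-noise for antibody binding to printed compounds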
[8] = biological target: Torsin-1A (Homo sapiens) (UniProt O14656); test: torsin A binders from cell lysate, primary screen, small-molecule microarray, wild-type, 635/667 nm (AID 1149); conditions: COS7 hTOR1A-WT lysate, 635 nm fluorescence, higher = more signal
[9] = biological target: Torsin-1A (Homo sapiens) (UniProt O14656); test: small-molecule binders of mutant TOR1A in lysate, primary screen, cell lysate, small-molecule microarray, COS7 lysate, 635/667 nm fluorescence (AID 1150); conditions: COS7 hTOR1A mutant lysate, 635 nm fluorescence, higher = more signal;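 note: score pools 667 nm emission and signal to noise measuring lysate protein binding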
[10] = system: Sonic hedgehog protein (Shh); test: small-molecule binders of Shh protein, primary screen, biochemical, small-molecule microarray, 635/667 nm fluorescence (AID 1151); conditions: small-molecule microarray binding, 635 nm fluorescence; higher = more signal;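 note: Shh protein binding to compounds spotted on small-molecule microarray slides; score combines spot fluorescence intensity with signal-to-noise across triplicate slides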
[11] = E. coli DRC41 culture turbidity changes, primary screen, E. coli filamentation inducer project, strain DRC41, OD650, 48 h (AID 1152);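 note: E. coli MC1000 strain DRC41 lacking acrAB efflux pump and sulA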; conditions: E. coli DRC41 (acrAB sulA), higher = more signal, called active from +8 up or from −8 down
[12] = small-molecule binders of probe aLefty1, primary screen, biochemical, small-molecule microarray, 635/667 nm fluorescence (AID 1153); conditions: higher = more signal;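 note: score merges spot fluorescence with signal-to-noise ratio from the scanned slide images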
[13] = PSAC antagonists in infected red cells, primary screen, cell-based, P. falciparum Indochina, OD700, 1 h (AID 1154); conditions: P. falciparum Indochina infected RBC osmotic lysis, higher = more signal, called active from +8 up or from −8 down
[14] = PSAC antagonists in infected red cells, primary screen, cell-based, P. falciparum Indochina, OD700, 2 h (AID 1155);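 note: lysis reports solute entry through the parasite surface anion channel PSAC; channel blockers reduce lysis of infected cells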; conditions: P. falciparum Indochina infected erythrocytes, osmotic lysis OD700; higher = more signal, called active from +8 up or from −8 down
[15] = osmotic lysis modulators in infected erythrocytes, primary screen, PSAC antagonist project, cell-based, P. falciparum Indochina, OD700, 3 h (AID 1156); conditions: higher = more signal, called active from +8 up or from −8 down
[16] = PSAC antagonists in infected red cells, primary screen, cell-based, P. falciparum Indochina, OD700, 18 h (AID 1157); conditions: P. falciparum Indochina infected erythrocytes, osmotic lysis OD700, 18 h; higher = more signal, called active from +8 up or from −8 down
[17] = modulators of S6 phosphorylation in cells, primary screen, cell-based, A549, cytoblot, luminescence, serum-stimulated (AID 1158); conditions: A549 phospho-S6 cytoblot, 5 h, higher = more signal;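 note: serum-stimulated A549 lung adenocarcinoma cells; signal is phosphorylated S6 detected by cytoblot immunostaining with HRP secondary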
[18] = biological target: NADPH oxidase 2 (Homo sapiens) (UniProt P04839); test: NOX2-dependent H2O2 signal modulators, primary screen, NOX inhibitor project, cell-based, HEK293-NOX2, PMA-stimulated, Amplex Red fluorescence (AID 1159); conditions: 45 min, higher = more signal, called active from +8 up or from −8 down; note: test concentration not given here
[19] = biological target: NADPH oxidase 4 (Homo sapiens) (UniProt Q9NPH5); test: NOX4-dependent H2O2 signal modulators, primary screen, NOX inhibitor project, cell-based, HEK293-NOX4, tetracycline-induced, Amplex Red fluorescence (AID 1160); conditions: 45 min, higher = more signal, called active from +8 up or from −8 down
[20] = biological target: NADPH oxidase 5 (Homo sapiens) (UniProt Q96PH1); test: NOX5-dependent H2O2 signal modulators, primary screen, NOX inhibitor project, cell-based, HEK293-NOX5, Amplex Red fluorescence (AID 1161); conditions: HEK293-NOX5, ionomycin, 45 min, higher = more signal
Sequence of NADPH oxidase 5 (Homo sapiens) (Q96PH1 whole entry, looked up): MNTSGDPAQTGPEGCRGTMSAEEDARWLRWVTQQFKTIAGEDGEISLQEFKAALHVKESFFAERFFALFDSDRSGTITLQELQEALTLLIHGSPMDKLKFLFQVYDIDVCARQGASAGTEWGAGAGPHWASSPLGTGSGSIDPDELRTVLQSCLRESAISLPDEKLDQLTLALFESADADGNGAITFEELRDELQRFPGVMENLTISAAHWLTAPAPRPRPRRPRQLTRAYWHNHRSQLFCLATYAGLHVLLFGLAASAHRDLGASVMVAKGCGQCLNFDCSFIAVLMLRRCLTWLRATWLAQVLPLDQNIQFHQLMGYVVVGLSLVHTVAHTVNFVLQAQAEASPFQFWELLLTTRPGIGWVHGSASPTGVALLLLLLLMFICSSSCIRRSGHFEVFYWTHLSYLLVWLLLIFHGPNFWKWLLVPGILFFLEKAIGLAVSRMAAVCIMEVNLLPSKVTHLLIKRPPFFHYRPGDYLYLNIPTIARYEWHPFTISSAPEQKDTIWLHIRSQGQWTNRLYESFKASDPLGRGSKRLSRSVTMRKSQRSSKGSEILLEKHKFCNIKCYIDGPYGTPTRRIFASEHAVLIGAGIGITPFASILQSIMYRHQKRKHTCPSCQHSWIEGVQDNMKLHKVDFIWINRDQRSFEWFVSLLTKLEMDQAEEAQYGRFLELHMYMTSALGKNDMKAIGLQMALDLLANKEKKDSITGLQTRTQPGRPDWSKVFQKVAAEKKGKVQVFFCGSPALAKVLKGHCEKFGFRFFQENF

Sequence of Streptavidin (Streptomyces avidinii) (P22629 whole entry, looked up): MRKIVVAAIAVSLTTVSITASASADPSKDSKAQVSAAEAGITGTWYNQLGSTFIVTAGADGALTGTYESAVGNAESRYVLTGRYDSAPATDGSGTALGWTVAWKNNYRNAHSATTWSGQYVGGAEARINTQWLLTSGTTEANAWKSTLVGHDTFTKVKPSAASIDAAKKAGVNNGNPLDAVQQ
Sequence of NADPH oxidase 4 (Homo sapiens) (Q9NPH5 whole entry, looked up): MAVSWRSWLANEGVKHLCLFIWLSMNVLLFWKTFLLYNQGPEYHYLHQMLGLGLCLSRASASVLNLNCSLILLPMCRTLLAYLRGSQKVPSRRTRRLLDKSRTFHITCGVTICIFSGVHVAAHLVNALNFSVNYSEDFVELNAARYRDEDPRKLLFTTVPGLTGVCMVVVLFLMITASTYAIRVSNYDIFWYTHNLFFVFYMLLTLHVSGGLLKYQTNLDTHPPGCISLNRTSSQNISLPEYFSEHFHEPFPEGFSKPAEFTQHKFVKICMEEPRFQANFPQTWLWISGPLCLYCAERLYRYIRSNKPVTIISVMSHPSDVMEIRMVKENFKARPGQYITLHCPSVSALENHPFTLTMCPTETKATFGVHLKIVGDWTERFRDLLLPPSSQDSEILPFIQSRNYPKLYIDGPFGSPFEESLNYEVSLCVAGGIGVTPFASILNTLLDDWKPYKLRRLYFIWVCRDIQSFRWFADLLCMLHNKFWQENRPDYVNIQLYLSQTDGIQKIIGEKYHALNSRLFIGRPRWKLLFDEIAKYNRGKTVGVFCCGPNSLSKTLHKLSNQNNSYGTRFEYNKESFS
Sequence of Torsin-1A (Homo sapiens) (O14656 whole entry, looked up): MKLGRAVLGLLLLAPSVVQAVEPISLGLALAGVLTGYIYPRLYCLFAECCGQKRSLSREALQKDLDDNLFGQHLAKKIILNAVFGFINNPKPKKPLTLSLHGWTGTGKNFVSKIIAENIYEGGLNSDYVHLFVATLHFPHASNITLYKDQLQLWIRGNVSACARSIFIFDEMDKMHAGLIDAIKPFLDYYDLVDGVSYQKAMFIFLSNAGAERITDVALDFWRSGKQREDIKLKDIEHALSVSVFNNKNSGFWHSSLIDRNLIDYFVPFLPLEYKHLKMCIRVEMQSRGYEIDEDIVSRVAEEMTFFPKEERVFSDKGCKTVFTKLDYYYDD
Sequence of NADPH oxidase 2 (Homo sapiens) (P04839 whole entry, looked up): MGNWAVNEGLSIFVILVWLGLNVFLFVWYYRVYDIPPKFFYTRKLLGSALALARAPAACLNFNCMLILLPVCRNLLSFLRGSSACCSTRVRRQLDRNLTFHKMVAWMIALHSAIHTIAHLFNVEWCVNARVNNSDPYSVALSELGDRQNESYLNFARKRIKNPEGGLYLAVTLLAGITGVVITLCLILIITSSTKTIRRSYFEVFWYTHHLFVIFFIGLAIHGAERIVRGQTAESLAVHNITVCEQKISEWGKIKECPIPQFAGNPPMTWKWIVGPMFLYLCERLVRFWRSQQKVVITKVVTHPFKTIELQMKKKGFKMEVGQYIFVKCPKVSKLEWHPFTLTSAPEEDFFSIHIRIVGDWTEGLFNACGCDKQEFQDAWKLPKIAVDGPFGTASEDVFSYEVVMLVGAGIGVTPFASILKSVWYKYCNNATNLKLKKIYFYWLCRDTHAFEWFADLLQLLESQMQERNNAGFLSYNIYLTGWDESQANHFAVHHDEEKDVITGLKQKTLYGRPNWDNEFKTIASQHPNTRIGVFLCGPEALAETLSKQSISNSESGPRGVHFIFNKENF

Structure (SMILES)	composite z-score [1]	z-score [2]	z-score [3]	z-score [4]	z-score [5]	composite z-score [6]	composite z-score [7]	composite z-score [8]	composite z-score [9]	composite z-score [10]	z-score [11]	composite z-score [12]	z-score [13]	z-score [14]	z-score [15]	z-score [16]	z-score [17]	z-score [18]	z-score [19]	z-score [20]
CCN1C(=O)[C@H]2[C@H]3[C@H](O)[C@H](O)CC(=NOC[C@H]4O[C@H](c5ccccc5)C=C[C@@H]4Oc4ccc(OC)cc4)[C@@H]3CC[C@H]2C1=O	0.353	-0.509 (inactive)	1.13 (inactive)	0.843 (inactive)	0.126 (inactive)	0.29	0.0497	0.66	0.586	0.827	0.575 (inactive)	0.171	10.7 (active)	1.65 (inactive)	0.622 (inactive)	0.809 (inactive)	-0.763	0.863 (inactive)	0.91 (inactive)	0.456
COc1ccc(O[C@H]2C=C[C@@H](c3ccccc3)O[C@@H]2COC(=O)CCC(C)=NOC(C)CN2CCCc3nc(C)c(C)cc32)cc1 (stereo not given in full)	0.162	-0.61 (inactive)	-0.34 (inactive)	0.448 (inactive)	-0.507 (inactive)	0.629	-0.12	0.0595	0.486	1.01	-0.343 (inactive)	0.0004	8.59 (active)	0.812 (inactive)	0.54 (inactive)	0.563 (inactive)	-0.314	-2.38 (inactive)	-0.643 (inactive)	-1.35
CCOC(=O)[C@H](CC(C)C)NC(=O)CCC1CC(OC(=O)NCCc2ccc(F)cc2)CC2(CCCC(COC(=O)NCC3CCCCC3)O2)O1 (stereo not given in full)	0.0548	0.791 (inactive)	0.239 (inactive)	0.381 (inactive)	0.868 (inactive)	1.42	-0.148	-0.0001	0.915	0.648	-1.12 (inactive)	-0.169	2.04 (inactive)	0.132 (inactive)	0.107 (inactive)	-0.341 (inactive)	0.673	-0.202 (inactive)	0.728 (inactive)	0.123
CCOC(=O)[C@H](Cc1ccccc1)NC(=O)CCC1CC(OC(=O)NCc2cccc3ccccc23)CC2(CCCC(COC(=O)NCc3cccc(C(F)(F)F)c3)O2)O1 (stereo not given in full)	-0.0693	-0.816 (inactive)	-0.641 (inactive)	4.81 (inactive)	-0.0734 (inactive)	0.339	-0.0375	-0.347	-0.385	0.0624	0.263 (inactive)	-0.0984	18.5 (active)	2.83 (inactive)	0.654 (inactive)	0.493 (inactive)	-0.283	0.402 (inactive)	0.0385 (inactive)	-0.162
CC(CCN1CCCCc2nc(C)c(C)cc21)=NO[C@@H](C)c1cn([C@H](CO)Cc2ccccc2)nn1	-0.0648	-0.831 (inactive)	0.48 (inactive)	1.62 (inactive)	-0.0513 (inactive)	0.336	-0.016	0.803	0.728	1.02	0.72 (inactive)	0.0618	2.04 (inactive)	0.32 (inactive)	0.729 (inactive)	0.367 (inactive)	-0.11	-2.09 (inactive)	-0.106 (inactive)	-0.199
COC(=O)[C@H](C)NC(=O)CCC1CC(OC(=O)NCCc2ccc(F)cc2)CC2(CCCC(COC(=O)NCCC(C)C)O2)O1 (stereo not given in full)	0.255	-0.872 (inactive)	-1.41 (inactive)	0.109 (inactive)	0.283 (inactive)	0.0943	0.0047	-0.184	-0.0067	1.22	-0.484 (inactive)	0.0844	21.1 (active)	4.7 (inactive)	0.0444 (inactive)	0.266 (inactive)	1.14	0.341 (inactive)	0.302 (inactive)	-0.385
CCOC(=O)[C@H](CC(C)C)NC(=O)CCC1CC(OC(=O)NCCc2ccc(F)cc2)CC2(CCCC(COC(=O)NCC(c3ccccc3)c3ccccc3)O2)O1 (stereo not given in full)	0.228	-0.361 (inactive)	-0.427 (inactive)	-0.438 (inactive)	-0.292 (inactive)	1.22	0.0111	-0.106	0.241	0.721	-1.18 (inactive)	-0.147	4 (inactive)	-0.523 (inactive)	0.784 (inactive)	-0.316 (inactive)	0.0441	1.47 (inactive)	1.88 (inactive)	1.52
C#CCCCON=C1[C@H]2CCn3c(=O)n(C)c(=O)n3[C@H]2[C@H](O)[C@@H]2O[C@H]12	0.119	0.119 (inactive)	0.806 (inactive)	0.523 (inactive)	-0.149 (inactive)	0.38	0.0471	0.326	0.693	0.837	0.117 (inactive)	0.126	-0.611 (inactive)	0.147 (inactive)	-0.354 (inactive)	0.0334 (inactive)	-0.0228	-0.0249 (inactive)	-0.124 (inactive)	0.71
O=C1[C@H]2[C@H]3[C@H](O)[C@H](O)CC(=NOCc4ccccc4)[C@@H]3CC[C@H]2C(=O)N1Cc1ccc2c(c1)OCO2	0.0098	0.445 (inactive)	-0.312 (inactive)	0.0664 (inactive)	-0.174 (inactive)	0.193	-0.101	0.537	-0.0537	0.643	0.0628 (inactive)	0.217	6.28 (inactive)	1.02 (inactive)	1.06 (inactive)	0.354 (inactive)	0.0008	1.09 (inactive)	0.665 (inactive)	-1.01
